The source of these data is PubChem BioAssay AID639 (Emory University Molecular Libraries Screening Center, 2007).

Structures are written as SMILES. Hit rate of the full screen: of about 86,000 compounds, about 1,200 (1.4%) were called active. The sample holds actives, similar compounds and a random draw of the others, so the mix is not that of the screen. A number with no mark means an inactive call. Cut-off read from the data, not from the text of the source: active = activity above about 200%; inactive = the rest.

Sequence of Estrogen receptor (Homo sapiens) (P03372 whole entry, looked up, the tested form may be a part): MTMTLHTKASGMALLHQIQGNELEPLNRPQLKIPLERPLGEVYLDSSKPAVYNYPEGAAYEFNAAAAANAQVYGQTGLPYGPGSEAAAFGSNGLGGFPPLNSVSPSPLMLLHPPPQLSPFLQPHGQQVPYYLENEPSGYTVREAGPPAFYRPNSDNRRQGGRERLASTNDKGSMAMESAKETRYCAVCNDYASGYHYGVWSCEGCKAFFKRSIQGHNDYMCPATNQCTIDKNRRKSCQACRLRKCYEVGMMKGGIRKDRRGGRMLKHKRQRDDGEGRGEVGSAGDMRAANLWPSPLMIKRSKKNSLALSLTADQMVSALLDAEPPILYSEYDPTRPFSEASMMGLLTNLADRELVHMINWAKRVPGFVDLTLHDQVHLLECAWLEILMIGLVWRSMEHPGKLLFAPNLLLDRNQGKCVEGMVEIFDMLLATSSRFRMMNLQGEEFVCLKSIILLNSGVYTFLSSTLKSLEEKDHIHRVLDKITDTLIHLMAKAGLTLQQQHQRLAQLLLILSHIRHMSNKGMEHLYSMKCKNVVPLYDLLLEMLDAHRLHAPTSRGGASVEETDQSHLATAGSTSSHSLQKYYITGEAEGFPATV

The experiment has as its target Estrogen receptor (Homo sapiens) (UniProt P03372). Description: ERα coactivator recruitment potentiators – biochemical, TR-FRET, ERα LBD, low estradiol, primary screen (AID 639).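 Note: binding measured in presence of low estradiol as agonist stimulus; 0% = peptide alone without receptor and 100% = receptor with peptide.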 Conditions: TR-FRET ERalpha-LBD/SRC-Cy5 coactivator binding, 2 h; at 25.6 µM; active compounds read high; 100 = basal binding, no effect.
With `CCOc1ccccc1NC(=O)C1CCCN(C(=O)Nc2ccccc2)C1` (stereo unspecified), the coactivator binding (% of control) was 92.4%.

Consider `CCOC(=O)c1nnn(-c2nonc2-n2cccc2)c1CN1CCC(C(=O)OCC)CC1`, for which the coactivator binding (% of control) is 114%.

On to `COc1cc(-c2nc(-c3ccncc3)no2)cc(OC)c1OC`, for which the coactivator binding (% of control) was 87.6%.

For the compound `CCc1ccc(NC(=O)CSc2nnc(-c3cnccn3)n2Cc2ccco2)cc1`, the coactivator binding (% of control) is 148%.

With `CCOc1nc(-c2ccc(OC)cc2)ccc1-c1noc(-c2cc(OC)c(OC)c(OC)c2)n1`, the coactivator binding (% of control) was 239% (active).

`CCS(=O)(=O)N1CCC(C(=O)N2CCN(c3ccccc3)CC2)CC1`: the coactivator binding (% of control) is 103%.

On to `COc1ccc(N2CCN(C(=O)CCc3nc(-c4ccc(C)cc4)no3)CC2)cc1`, for which the coactivator binding (% of control) is 106%.

Turning to `Cc1cc(C)n(-c2nc(SCC(=O)N3CCCC3)c3c4c(sc3n2)CCCC4)n1`, the coactivator binding (% of control) was 93.8%.

Consider `COc1cccc(NC(=O)Cc2ccc(C)cc2)c1`, for which the coactivator binding (% of control) is 96.3%.

Turning to `COc1ccc(CCNC(=O)CN(c2ccccc2)S(C)(=O)=O)cc1OC`, the coactivator binding (% of control) was 76.4%.

As for `CCOc1ccc(N=C2NC(=O)S/C2=C\c2ccc(O)cc2)cc1`, the coactivator binding (% of control) is 179%.

For the compound `O=c1[nH]c(SCc2ccccc2)nnc1-c1ccccc1`, the coactivator binding (% of control) is 103%.

On to `O=C(CSc1nnc(-c2cnccn2)n1Cc1ccco1)c1ccc(Cl)c(Cl)c1`, for which the coactivator binding (% of control) was 137%.

As for `Cc1nc(N2CCOCC2)nc2c1CCCC2`, the coactivator binding (% of control) was 111%.

`CS(=O)(=O)N(CC(=O)N1CCN(c2cccc(Cl)c2)CC1)c1ccccc1`: the coactivator binding (% of control) was 118%.

As for `Cc1cc(=O)oc2cc(OCC3CC(c4ccccc4Cl)=NO3)ccc12` (stereo unspecified), the coactivator binding (% of control) was 117%.

On to `CC(=O)Nc1ccc(S(=O)(=O)NCCc2ccccc2)cc1`, for which the coactivator binding (% of control) is 98.9%.

Turning to `CC1Cc2ccccc2N1C(=O)CSc1nnc(-c2ccc(S(=O)(=O)N3CCCCC3)cc2)o1` (stereo unspecified), the coactivator binding (% of control) was 304% (active).

`CC(=O)c1ccc(S(=O)(=O)N2CCN(c3nc4c(C)c(C)ccc4cc3C#N)CC2)cc1`: the coactivator binding (% of control) is 225% [fluorescence artefact?] (active).

For the compound `CC(C)C(OC(=O)c1cccs1)C(=O)NC1CCCCC1` (stereo unspecified), the coactivator binding (% of control) was 115%.

As to `Cc1ccc(Cn2c(NC(=O)c3ccco3)nc3ccccc32)cc1`, the coactivator binding (% of control) was 316% (active).

Consider `Cc1nc(N2CCN(c3ncccn3)CC2)c2oc3ccccc3c2n1`, for which the coactivator binding (% of control) is 207% [fluorescence artefact?] (active).

With `CC(C)N1C(=S)SC(C)(C)C1n1oc(=O)n(-c2ccc(Cl)c(Cl)c2)c1=O` (stereo unspecified), the coactivator binding (% of control) was 113%.

`CCCc1nc(NCc2ccc3c(c2)OCO3)c2nnn(Cc3ccccc3Cl)c2n1`: the coactivator binding (% of control) was 118%.

Regarding `Cc1ccc(NC(=O)CSc2nnc(-c3cnccn3)n2Cc2ccco2)cc1C`, the coactivator binding (% of control) is 335% (active).

Turning to `COc1ccc(CN(C(=O)CSc2nnc(-c3ccc(OC)c(OC)c3)o2)c2ccc(F)cc2)cc1`, the coactivator binding (% of control) was 95.1%.

With `CC(C)C(c1nnnn1CCc1ccccc1)N1CCN(C(=O)c2ccco2)CC1` (stereo unspecified), the coactivator binding (% of control) is 118%.

As to `CCc1nnc(NC(=O)CCC(=O)NCc2ccccc2OC)s1`, the coactivator binding (% of control) was 76.9%.

Turning to `c1ccc(C(c2ccccc2)N2CCN(Cc3nnnn3C3CCCCC3)CC2)cc1`, the coactivator binding (% of control) was 209% [fluorescence artefact?] (active).

Take `Cc1ccc(-c2csc(SCC(=O)Nc3cc(C)on3)n2)cc1`: the coactivator binding (% of control) was 98.5%.

Regarding `CCOC(=O)c1csc(NC(=O)c2ccc(S(=O)(=O)N3CCCC3)cc2)n1`, the coactivator binding (% of control) is 108%.

On to `CCCOc1ccc(N2C(=O)CC(N(CCc3ccc(S(N)(=O)=O)cc3)C(C)=O)C2=O)cc1` (stereo unspecified), for which the coactivator binding (% of control) is 126%.

`CCn1c(=O)cc(OCC(=O)NCCCN2CCN(c3cccc(Cl)c3)CC2)c2ccccc21`: the coactivator binding (% of control) is 107%.

On to `C/C(=N\NC(=O)c1ccc(C)cc1)C1C(=O)c2ccccc2C1=O`, for which the coactivator binding (% of control) is 71.8%.

With `CCOC(=O)C1=C(c2ccccc2)O/C(=C(/C(=O)OC)C(F)(F)F)S1`, the coactivator binding (% of control) was 360% [fluorescence artefact?] (active).

As to `COc1ccc(C(=O)N2CC3(C)CC2CC(C)(C)C3)cc1OC` (stereo unspecified), the coactivator binding (% of control) is 118%.

For the compound `O=C(C(NS(=O)(=O)c1cccc2nsnc12)c1ccccc1)N1CCN(c2ccccc2)CC1` (stereo unspecified), the coactivator binding (% of control) was 102%.

With `O=C(Nc1cccc(-c2nc3ncccc3o2)c1)c1ccco1`, the coactivator binding (% of control) was 108%.

For `O=c1[nH][nH]c(C(F)(F)F)c1C=NCc1ccccc1Cl`, the coactivator binding (% of control) is 109%.

For `CCOc1cc(C(=O)Nc2c(C)ccc3nsnc23)cc(OCC)c1OCC`, the coactivator binding (% of control) was 78.1%.

As to `Cc1cc(C)n(C(=O)CCNC(=O)c2ccccc2Cl)n1`, the coactivator binding (% of control) was 100%.

In the case of `OC(COc1ccc2ccccc2c1)Cn1cncn1` (stereo unspecified), the coactivator binding (% of control) was 100%.

Turning to `Cc1cccc(S(=O)(=O)CC(=O)Nc2nc(-c3ccccc3)cs2)c1`, the coactivator binding (% of control) was 103%.

In the case of `CCS(=O)(=O)c1ccc2oc(SCC(=O)N3c4ccccc4CC3C)nc2c1` (stereo unspecified), the coactivator binding (% of control) is 98%.

As to `COCCn1c(C)cc(C(=O)CSc2ncnc3sc4c(c23)CCC4)c1C`, the coactivator binding (% of control) is 409% [fluorescence artefact?] (active).

On to `Cn1c(=O)c2c(ncn2CC(COCc2ccccc2Cl)OCc2ccccc2Cl)n(C)c1=O` (stereo unspecified), for which the coactivator binding (% of control) was 112%.
